# Assay results: PubChem BioAssay (Tox21)
# Where “and” joins values, the source holds several entries; their conditions need not be identical. Equal entries are not always repeated. Results filed as inconclusive are left out. Some structures have more than one record in an assay (separate samples or runs), and their calls can disagree. Calls of active or inactive are those of the source. Calls follow the shape of the full dose curve.
# Experiment: qHTS assay for small molecule agonists of the p53 signaling pathway (AID 651631); also: nearly all actives have a fitted effect of over 15% in size
# Conditions: HCT-116 p53RE-bla reporter, beta-lactamase FRET ratio, 16 h; series mostly up to 73.3 µM; activation: at the top concentration
# In short: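 p53RE-bla HCT-116 cells; compounds 16 h, 37 °C; LiveBLAzer B/G FRET substrate 2 h RT; fluorescence intensity read-out, qHTS format.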
# % is scaled to controls: 0 for no effect and ±100 for the full control effect; potency is read from the fitted curve at half-maximal effect.
Compound,activation,Potency
c1cnc2cc3c(cc2n1)C1CNCC3C1,-2.58% [at 95.1 µM] (inactive),–
NC(N)=NC(=O)Cc1c(Cl)cccc1Cl,3.51% (inactive),–
CC(=O)OCC1=C(C(=O)O)N2C(=O)[C@@H](NC(=O)Cc3cccs3)[C@H]2SC1,-2.13% (inactive),–
NCCCCCC(=O)O,4.88% [at 34.7 µM] (inactive),–
CC1COC(=O)O1 (stereo unspecified),-1.77% (inactive),–
OCC(CO)N[C@H]1C[C@](O)(CO)[C@@H](O)[C@H](O)[C@H]1O,2.27% (inactive),–
C=C(C)C1CC=C(C)C(OC(C)=O)C1 (stereo unspecified),–,inactive
C[N+]1([O-])CCOCC1,2.07% (inactive),–
Cc1cccc(O)c1C,–,inactive
Cc1cccc([N+](=O)[O-])c1C(=O)O,0.699% (inactive),–
O=C(O)c1cc(Cl)cc(Cl)c1,3.08% (inactive),–
c1ccc2n[nH]nc2c1,-0.562% (inactive),–
Nc1cc(Cl)c(-c2cc(Cl)c(N)cc2Cl)cc1Cl,–,68.5 µM (active) and 68.6 µM (active)
CCCNC(C)C(=O)Nc1ccccc1C (stereo unspecified),-2.02% (inactive),–
OCCN1CCNCC1,-2.54% [at 95.1 µM] (inactive),–
C/C=C/c1ccc(OCC)c(O)c1,1.72% (inactive),–
C=CC(=O)OCCCCCCCC,-1.25% (inactive),–
CC(C)(C)NCC(O)c1cc(O)cc(O)c1 (stereo unspecified),1.76% (inactive),–

Compound,activation,Potency
CC(=O)OCCOCCOCCOC(C)=O,–,inactive
CNC1(C)C2CCC(C2)C1(C)C (stereo unspecified),-1.34% (inactive),–
CCC(CO)(CO)COCC(CC)(CO)CO,5.59% (inactive),–
CCN1CCCC1CNC(=O)c1cc(S(=O)(=O)CC)c(N)cc1OC (stereo unspecified),-4.32% (inactive),–
O=C(O)CCc1ccccc1,1.28% (inactive),–
Nc1nc2ccccc2[nH]1,2.72% (inactive),–
COC(=O)c1cccc(C(=O)OC)c1,–,inactive
CCC[C@H](N[C@@H](C)C(=O)N1[C@H](C(=O)O)C[C@@H]2CCCC[C@@H]21)C(=O)OCC,-1.62% (inactive),–
Cc1occc(=O)c1OC(=O)C(C)C,-1.28% (inactive),–
CC(C)C(=O)c1c(C(C)C)nn2ccccc12,-0.381% (inactive),–
NC(N)=Nc1nc(CSCC/C(N)=N/S(N)(=O)=O)cs1,–,inactive
CO[Si](OC)(OC)c1ccccc1,2.95% (inactive),–
CN1C(=O)c2ccc([N+](=O)[O-])cc2C1=O,1.93% (inactive),–
CCOc1ccccc1C(N)=O,–,inactive
CC(C)(O)CCC(C)(C)O,-3.92% [at 95.1 µM] (inactive),–
[Cl][In]([Cl])[Cl],–,inactive and 61.1 µM (active)
CCn1cc(C(=O)O)c(=O)c2cc(F)c(N3CCNC(C)C3)c(F)c21 (stereo unspecified),–,inactive
O=C(O)CP(=O)(O)O,-2.43% (inactive),–
